In PubChem BioAssay AID2501 (Southern Research Specialized Biocontainment Screening …, 2010):
In all, about 2,200 compounds went through this assay and about 1,200 (55%) were called active. Cut-off not given; nearly all actives show IC50 up to about 92 µM. The set was probably picked from earlier hits. This is one part of the list.

Experiment: counter assay for TAg ATPase ADP read-out – biochemical, ADP-Hunter, fluorescence, counter-screen (AID 2501);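 further: purified T antigen ATPase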;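 on inhibition: 0% = enzyme with vehicle and 100% = reference inhibitor wells; higher means more inhibition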
Conditions: series mostly up to 100 µM; inhibition: at the top concentration

SMILES	IC50	inhibition
CCOCCCn1c(SCC(=O)Nc2cc(OC)ccc2OC)nc2ccccc2c1=O	–	-11.5% (inactive)
O=C1NN(c2cccc(Br)c2)C(=O)/C1=C\c1ccc(O)cc1	11.6 µM (active)	–
CN(C)c1ccc(N/C=C/C(=O)c2ccccc2)cc1	3.25 µM (active)	–
COc1cc(/C=C2\SC(c3ccc(C)cc3)=NC2=O)cc(OC)c1O	2.62 µM (active)	–
Cc1c(NC(=O)CN2CCN(c3ccc(O)cc3)CC2)c(=O)n(-c2ccccc2)n1C	8.18 µM (active)	–
O=C(Nc1nnc(COc2ccccc2)s1)C1CCN(S(=O)(=O)c2ccc(Cl)cc2)CC1	–	-32.5% (inactive)
CS(=O)(=O)c1ccc(NC(=O)CCN2C(=O)C3CCCCC3C2=O)cc1 (stereo not given)	–	-26.7% (inactive)
Cc1ccccc1CN(C)C(=O)COC(=O)CSc1ccc([N+](=O)[O-])cc1	–	-30.8% (inactive)
COc1cc(NS(=O)(=O)c2ccc(NC(=S)NC(=O)/C=C/c3ccco3)cc2)ncn1	–	10.9% (inactive)
CCN(CC)c1ccc(C(=O)n2cnc3ccccc32)cc1	–	1.76% (inactive)
C[C@@H](NC(=O)/C(C#N)=C/c1ccc(O)c(O)c1)c1ccccc1	4.73 µM (active)	–
Cc1ccc(C2=NC(=O)/C(=C/c3cc(O)c(O)c(Br)c3)S2)cc1	11 µM (active)	–
O=[N+]([O-])c1cccc(S(=O)(=O)N/N=C/c2ccc(O)cc2)c1	5.86 µM (active)	–
O=C(O)CSCC(=O)Nc1ccc(-c2nc3ccccc3s2)cc1	–	-22.8% (inactive)
O=C(CN1CCN(c2ccc(O)cc2)CC1)Nc1ccc2c(c1)OCCO2	6.55 µM (active)	–
CCCCOC(=O)c1ccc(NC(=O)Nc2ccc(OC)c(OC)c2)cc1	–	0.76% (inactive)
CN=c1nc(-c2ccccc2)n(-c2ccccc2)s1	11.8 µM (active)	–
CCn1c(SCC(=O)Nc2ccc(N(C)C)cc2)nnc1C1CC1	5.16 µM (active)	–
O=C(NC(=S)N1CCN(c2ccc(O)cc2)CC1)c1cccs1	5.56 µM (active)	–
CC1(OC(=O)C2CCCC2)C(=O)C=C2C=C(c3ccsc3)N(Cc3ccco3)C=C2C1=O (stereo not given)	–	6.05% (inactive)

SMILES	IC50	inhibition
Cc1cccc(N2NC(=O)/C(=C/c3ccc(-c4ccc(Cl)c(C(=O)O)c4)o3)C2=O)c1	31.9 µM (active)	–
C=CCn1c(SCC(C)=O)nc2scc(-c3ccco3)c2c1=O	–	-13.2% (inactive)
COc1cccc2c(=O)n(CC(=O)Nc3ccccc3F)ccc12	–	-11.2% (inactive)
Cc1ccccc1NC(=O)c1cc(N)ccc1N1CCCCC1	5.41 µM (active)	–
COc1ccc(C(=O)N2CCN(C(=O)C3COc4ccccc4O3)CC2)cc1 (stereo not given)	–	-0.44% (inactive)
O=C(c1ccccc1)N1CCN(c2ccc(NCc3ccc4c(c3)OCO4)cc2)CC1	5.7 µM (active)	–
COc1cc(/C=C2/C(=N)N3C(=NC2=O)SN=C3S(=O)(=O)C(C)C)ccc1OS(=O)(=O)c1ccccc1	–	-14.3% (inactive)
O=C(NNC(=O)c1ccccc1-n1cccc1)c1ccc(Cl)cc1Cl	–	-18% (inactive)
Cc1cc(C)c2c(c1)NC(C(=O)O)C1CC=CC21 (stereo not given)	–	9.1% (inactive)
CCOC(=O)c1ccc(-c2c(-c3ccc4c(c3)OCO4)noc2-c2ccsc2)cc1F	–	-33.2% (inactive)
CCc1c(C)nc2ncnn2c1N1CCCC(C(=O)Nc2cc(F)ccc2C)C1 (stereo not given)	–	8.93% (inactive)
COc1cccc2c1NC(C(=O)O)C1CC=CC21 (stereo not given)	–	-9.16% (inactive)
Oc1ccc(-c2nc3ncccn3c2Nc2ccc3c(c2)OCO3)cc1	5.13 µM (active)	–
Cc1ncc(CO)c(/C=N/NC(=O)c2cc(O)c(O)c(O)c2)c1O	–	-352% (inactive)
O=C1CSC(=Nc2ccc(O)cc2)N1c1ccc(O)cc1	3.6 µM (active)	–
CC(C)(C)c1ccc(OCC(O)CS(=O)(=O)c2ccccn2)cc1 (stereo not given)	–	20.9% (inactive)
CN1CCN(c2nc(Nc3ccc(O)cc3)nc3ccccc23)CC1	6.32 µM (active)	–
CC(C)c1ccc(CNc2nnnn2C)cc1	–	-26.9% (inactive)
N#Cc1c(NC(=O)CCC(=O)O)sc2c1CCCC2	–	6.51% [at 50 µM] (inactive)
CCN(CC)c1ccc(-c2nc3cnccn3c2NC2CCCC2)cc1	12.1 µM (active)	–

SMILES	IC50	inhibition
Cc1cc(OCC(=O)N(C)c2ccccc2)cc2c1C(=O)CC(C)(C)O2	–	-23.8% (inactive)
CC[C@H](C)[C@H](NC(=O)c1ccccc1)C(=O)Nc1ccc(S(=O)(=O)Nc2cc(C)nc(C)n2)cc1	–	-9.31% (inactive)
O=c1cc(CSc2ccc(Cl)cc2)[nH]c2[nH]n(-c3ccccc3)c(=O)c12	16.2 µM (active)	–
COc1ccc(C2=CC3=C(Br)C(=O)C(C)(OC(=O)c4ccc(Cl)nc4)C(=O)C3=CO2)cc1 (stereo not given)	–	-12.6% (inactive)
CN(C)c1ccc(NC2=C([N+](=O)[O-])CS(=O)(=O)C2)cc1	3.14 µM (active)	–
Nc1n[nH]c(=S)n1/N=C1/C(=O)Nc2ccccc21	9.5 µM (active)	–
COc1cc2c(cc1OC)-c1cc(Nc3ccc(N(C)C)cc3)nc(=O)n1CC2	1.76 µM (active)	–
CCOC(=O)N1CCN(c2cc(NCCC(=O)O)c3c4c(onc24)-c2ccccc2C3=O)CC1	8.63 µM (active)	–
Oc1ccc(N2CCN(C(c3ccncc3)c3nnnn3C3CCCC3)CC2)cc1 (stereo not given)	3.39 µM (active)	–
COc1cc([N+](=O)[O-])ccc1NC(=O)Oc1ccc(NC(C)=O)cc1	4.33 µM (active)	–
COc1cc(/C=N/NC(=O)c2nnn(-c3nonc3N)c2-c2cccs2)ccc1O	3.94 µM (active)	–
COc1cc(/C=C2\CCc3c2nc2ccccc2c3C(=O)O)cc(OC)c1OC	–	13% (inactive)
N#C/C(=C\c1ccc(O)c(O)c1)C(=O)NCCc1ccccc1	5.36 µM (active)	–
COc1cc(Cl)ccc1NC(=O)COc1ccccc1C(=O)N1CCN(c2ccc(O)cc2)CC1	6.1 µM (active)	–
CN1CCN(CC(=O)Nc2c(C#N)cnn2-c2ccccc2)CC1	–	-5.67% (inactive)
Cc1ccc(Nc2nc(-c3ccc(O)c(O)c3)cs2)nc1	8.68 µM (active)	–
Oc1ccc(/C=N/n2c(COc3ccccc3)n[nH]c2=S)cc1O	9.32 µM (active)	–
O=S(=O)(Nc1cccc(-c2cn3ccsc3n2)c1)c1ccc(F)cc1	–	3.14% (inactive)
CCN(C(=O)CN1CCN(c2ccc(O)cc2)CC1)c1c(N)n(Cc2ccccc2)c(=O)[nH]c1=O	4.79 µM (active)	–
N#C/C(=C\c1ccc(O)c(O)c1)C(=O)N1CCc2ccccc21	9.2 µM (active)	–
